Results reported in the supplement of paper PMC12282887.
± gives the standard deviation of the averaged measurements.

Experiments:
Assay in all cases: promoter activity interaction Z-score (Lux/OD deviation from empty-vector control); higher = stronger promoter induction by the compound
[1] = test system: E. coli BW25113 robp lux reporter
Method in brief: (§1)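 Reporter strains of E. coli BW25113 grew at 37°C in 40 µl LB Lennox in 384-well plates. Readings of OD600 and luminescence were taken every 30 min over 12 h, integrated over 0–8 h (wild type) or 1–9 h (deletion strains), and wells below 10% of the median growth value were excluded. Scores are Z-transformed residuals of growth-normalised luminescence from a fit against a control.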

[2] = test system: E. coli BW25113 soxSp lux reporter
Method in brief: as §1

[3] = test system: E. coli BW25113 tolCp lux reporter
Method in brief: as §1

[4] = test system: E. coli BW25113 acrABp lux reporter
Method in brief: as §1

[5] = test system: E. coli BW25113 micFp lux reporter
Method in brief: as §1

[6] = test system: E. coli BW25113 ompFp lux reporter
Method in brief: as §1

[7] = 0.0045 µg/ml, genetic background: wild type
[8] = 0.0045 µg/ml, genetic background: ΔmarA
[9] = 0.0045 µg/ml, genetic background: Δrob
[10] = 0.0045 µg/ml, genetic background: ΔsoxS
[11] = 0.009 µg/ml, genetic background: wild type
[12] = 0.009 µg/ml, genetic background: ΔmarA
[13] = 0.009 µg/ml, genetic background: Δrob
[14] = 0.009 µg/ml, genetic background: ΔsoxS
[15] = 0.0012 µg/ml, genetic background: wild type
[16] = 0.0012 µg/ml, genetic background: ΔmarA
[17] = 0.0012 µg/ml, genetic background: Δrob
[18] = 0.0012 µg/ml, genetic background: ΔsoxS
[19] = 0.0025 µg/ml, genetic background: wild type
[20] = 0.0025 µg/ml, genetic background: ΔmarA
[21] = 0.0025 µg/ml, genetic background: Δrob
[22] = 0.0025 µg/ml, genetic background: ΔsoxS
[23] = 0.005 µg/ml, genetic background: wild type
[24] = 0.005 µg/ml, genetic background: ΔmarA
[25] = 0.005 µg/ml, genetic background: Δrob
[26] = 0.005 µg/ml, genetic background: ΔsoxS
[27] = 0.0099 µg/ml, genetic background: wild type
[28] = 0.0099 µg/ml, genetic background: ΔmarA
[29] = 0.0099 µg/ml, genetic background: Δrob
[30] = 0.0099 µg/ml, genetic background: ΔsoxS

C[C@H]1COc2c(N3CCN(C)CC3)c(F)cc3c(=O)c(C(=O)O)cn1c23 [Levofloxacin]
promoter activity interaction Z-score [1, 7]: 0.859 ± 0.36 | promoter activity interaction Z-score [1, 8]: 0.95 ± 0.41 | promoter activity interaction Z-score [1, 9]: -0.178 ± 0.062 | promoter activity interaction Z-score [1, 10]: 0.248 ± 0.29 | promoter activity interaction Z-score [1, 11]: -0.182 ± 0.079 | promoter activity interaction Z-score [1, 12]: 0.841 ± 0.84 | promoter activity interaction Z-score [1, 13]: 0.348 | promoter activity interaction Z-score [1, 14]: -0.154 ± 1.2 | promoter activity interaction Z-score [2, 7]: -0.114 ± 0.024 | promoter activity interaction Z-score [2, 8]: 0.133 ± 0.013 | promoter activity interaction Z-score [2, 9]: -0.071 ± 0.15 | promoter activity interaction Z-score [2, 10]: 0.197 ± 0.43 | promoter activity interaction Z-score [2, 11]: 0.185 ± 0.047 | promoter activity interaction Z-score [2, 12]: 0.0863 ± 0.079 | promoter activity interaction Z-score [2, 13]: -0.0469 ± 0.15 | promoter activity interaction Z-score [2, 14]: 2.32 ± 0.6 | promoter activity interaction Z-score [3, 7]: -0.228 ± 1.2 | promoter activity interaction Z-score [3, 8]: 0.741 ± 0.18 | promoter activity interaction Z-score [3, 9]: -0.128 ± 1 | promoter activity interaction Z-score [3, 10]: -0.647 ± 0.99 | promoter activity interaction Z-score [3, 11]: 0.287 ± 1 | promoter activity interaction Z-score [3, 12]: 0.606 | promoter activity interaction Z-score [3, 13]: -0.887 | promoter activity interaction Z-score [3, 14]: 2.55 ± 1.9

O=C(O)c1cn(C2CC2)c2cc(N3CCNCC3)c(F)cc2c1=O [Ciprofloxacin]
promoter activity interaction Z-score [4, 15]: -0.0508 ± 0.0034 | promoter activity interaction Z-score [4, 16]: 0.353 ± 0.13 | promoter activity interaction Z-score [4, 17]: 0.173 ± 0.043 | promoter activity interaction Z-score [4, 18]: 0.42 ± 0.15 | promoter activity interaction Z-score [4, 19]: 0.086 ± 0.043 | promoter activity interaction Z-score [4, 20]: 0.398 ± 0.6 | promoter activity interaction Z-score [4, 21]: 0.0723 ± 0.032 | promoter activity interaction Z-score [4, 22]: 0.345 ± 0.36 | promoter activity interaction Z-score [4, 23]: -0.0602 ± 0.085 | promoter activity interaction Z-score [4, 24]: 0.14 ± 0.38 | promoter activity interaction Z-score [4, 25]: -0.262 ± 0.024 | promoter activity interaction Z-score [4, 26]: 0.245 ± 0.15 | promoter activity interaction Z-score [4, 27]: 3.2 ± 0.99 | promoter activity interaction Z-score [5, 15]: -0.234 ± 0.19 | promoter activity interaction Z-score [5, 16]: 0.0327 ± 0.0091 | promoter activity interaction Z-score [5, 17]: -0.0152 ± 0.072 | promoter activity interaction Z-score [5, 18]: 0.0125 ± 0.049 | promoter activity interaction Z-score [5, 19]: -0.177 ± 0.22 | promoter activity interaction Z-score [5, 20]: 0.0702 ± 0.0035 | promoter activity interaction Z-score [5, 21]: 0.0396 ± 0.11 | promoter activity interaction Z-score [5, 22]: 0.236 ± 0.43 | promoter activity interaction Z-score [5, 23]: 0.0988 ± 0.0042 | promoter activity interaction Z-score [5, 24]: 0.222 ± 0.086 | promoter activity interaction Z-score [5, 25]: 0.149 ± 0.08 | promoter activity interaction Z-score [5, 26]: 0.0364 ± 0.036 | promoter activity interaction Z-score [5, 27]: -0.518 ± 0.27 | promoter activity interaction Z-score [5, 28]: -0.126 ± 0.0091 | promoter activity interaction Z-score [5, 29]: -0.163 | promoter activity interaction Z-score [5, 30]: -0.0606 ± 0.43 | promoter activity interaction Z-score [6, 15]: -0.438 ± 0.12 | promoter activity interaction Z-score [6, 16]: -0.0468 ± 0.33 | promoter activity interaction Z-score [6, 17]: -0.155 ± 0.71 | promoter activity interaction Z-score [6, 18]: 0.116 ± 0.044 | promoter activity interaction Z-score [6, 19]: -0.471 ± 0.096 | promoter activity interaction Z-score [6, 20]: -0.00111 ± 0.52 | promoter activity interaction Z-score [6, 21]: -0.691 ± 0.58 | promoter activity interaction Z-score [6, 22]: 0.136 ± 0.14 | promoter activity interaction Z-score [6, 23]: -0.511 ± 0.028 | promoter activity interaction Z-score [6, 24]: -0.0342 ± 0.14 | promoter activity interaction Z-score [6, 25]: -0.495 ± 0.56 | promoter activity interaction Z-score [6, 26]: -0.279 ± 0.43 | promoter activity interaction Z-score [6, 27]: -0.587 ± 0.72 | promoter activity interaction Z-score [1, 15]: 0.0678 ± 0.12 | promoter activity interaction Z-score [1, 16]: 0.253 ± 0.13 | promoter activity interaction Z-score [1, 17]: 0.0957 ± 0.66 | promoter activity interaction Z-score [1, 18]: 1.22 ± 0.77 | promoter activity interaction Z-score [1, 19]: 0.3 ± 0.26 | promoter activity interaction Z-score [1, 20]: -0.0277 ± 0.16 | promoter activity interaction Z-score [1, 21]: 0.0548 ± 0.78 | promoter activity interaction Z-score [1, 22]: 1.24 ± 1.1 | promoter activity interaction Z-score [1, 23]: 0.247 ± 0.46 | promoter activity interaction Z-score [1, 24]: 0.267 ± 0.41 | promoter activity interaction Z-score [1, 25]: -0.0594 ± 0.79 | promoter activity interaction Z-score [1, 26]: 0.171 ± 0.16 | promoter activity interaction Z-score [1, 27]: -0.624 ± 0.76 | promoter activity interaction Z-score [1, 28]: -0.611 | promoter activity interaction Z-score [2, 15]: -0.0335 ± 0.15 | promoter activity interaction Z-score [2, 16]: 0.12 ± 0.047 | promoter activity interaction Z-score [2, 17]: 0.0163 ± 0.22 | promoter activity interaction Z-score [2, 18]: 0.466 ± 0.26 | promoter activity interaction Z-score [2, 19]: -0.17 ± 0.048 | promoter activity interaction Z-score [2, 20]: 0.0948 ± 0.18 | promoter activity interaction Z-score [2, 21]: -0.0974 ± 0.25 | promoter activity interaction Z-score [2, 22]: 0.326 ± 0.014 | promoter activity interaction Z-score [2, 23]: 0.14 ± 0.19 | promoter activity interaction Z-score [2, 24]: 0.125 ± 0.098 | promoter activity interaction Z-score [2, 25]: 0.0524 ± 0.27 | promoter activity interaction Z-score [2, 26]: 0.682 ± 0.7 | promoter activity interaction Z-score [2, 27]: 0.127 ± 0.063 | promoter activity interaction Z-score [2, 28]: 0.0874 ± 0.13 | promoter activity interaction Z-score [2, 29]: -0.378 ± 0.17 | promoter activity interaction Z-score [2, 30]: 3.89 ± 2.3 | promoter activity interaction Z-score [3, 15]: 0.3 ± 0.42 | promoter activity interaction Z-score [3, 16]: 0.215 ± 0.83 | promoter activity interaction Z-score [3, 17]: -0.563 ± 1 | promoter activity interaction Z-score [3, 18]: 0.363 ± 0.45 | promoter activity interaction Z-score [3, 19]: 0.307 ± 0.13 | promoter activity interaction Z-score [3, 20]: -0.633 ± 0.058 | promoter activity interaction Z-score [3, 21]: -0.452 ± 0.41 | promoter activity interaction Z-score [3, 22]: 0.599 ± 0.74 | promoter activity interaction Z-score [3, 23]: 0.224 ± 0.038 | promoter activity interaction Z-score [3, 24]: 0.452 ± 0.24 | promoter activity interaction Z-score [3, 25]: -0.267 ± 1.4 | promoter activity interaction Z-score [3, 26]: 0.965 ± 0.61 | promoter activity interaction Z-score [3, 27]: -0.238 ± 0.84 | promoter activity interaction Z-score [3, 28]: 0.207 ± 0.2 | promoter activity interaction Z-score [3, 29]: -2.22 ± 0.97 | promoter activity interaction Z-score [3, 30]: 1.85 ± 0.19
